Assay results published in the antibiotic and cytotoxicity screens of Wong et al. (2023).
Out of some 39,000 compounds screened, about 3,300 (8.5%) were called active. Many of the other results were omitted from the sample, so actives are more common in it than they were.

test system: HepG2; assay: cytotoxicity call (relative viability < 0.9); settings: 10 µM

Structure (SMILES)	cytotoxicity call
Cc1ccc(Oc2ccccc2)c(NC(=O)c2ccccc2)c1	active
C[C@H]1CN([C@@H](C)CO)C(=O)Cc2cc(NC(=O)Cc3ccccc3)ccc2O[C@@H]1CN(C)Cc1ccc(Oc2ccccc2)cc1	inactive
C[C@@H]1CCCCO[C@@H](CN(C)Cc2ccc(Cl)c(Cl)c2)[C@H](C)CN([C@H](C)CO)C(=O)c2cc(NC(=O)C3CCCCC3)ccc2O1	active
O=c1c(O)c(-c2ccc(O)cc2)oc2ccccc12	active
C[C@@H]1CCCCO[C@@H](CN(C)C(=O)Nc2ccc(F)cc2)[C@@H](C)CN([C@H](C)CO)C(=O)c2cc(NC(=O)Nc3ccc(F)cc3)ccc2O1	inactive
COc1ccc(S(=O)(=O)Nc2ccc3c(c2)C(=O)N([C@H](C)CO)C[C@H](C)[C@@H](CN(C)C(=O)C2CCCCC2)OCCCC[C@H](C)O3)cc1	inactive
C=CC(=O)N1CC[C@@H](Oc2nc(Nc3ccc(N4CCC(N5CCN(C)CC5)CC4)cc3)c(C(N)=O)nc2CC)C1	active
N[C@@H](CC(=O)Nc1ccc(Cl)cc1)C(=O)O	inactive
C[C@@H]1CN([C@H](C)CO)S(=O)(=O)c2ccc(C#Cc3ccncc3)cc2O[C@H]1CN(C)S(=O)(=O)c1ccccc1	active
C[C@@H]1CN([C@H](C)CO)C(=O)c2cccc(NS(C)(=O)=O)c2O[C@@H]1CN(C)S(=O)(=O)c1cccs1	inactive
CCCN(C)C[C@@H]1OCCCC[C@@H](C)Oc2ccc(NC(=O)NC3CCCCC3)cc2C(=O)N([C@H](C)CO)C[C@@H]1C	active
C[C@@H]1CCCCO[C@H](CN(C)CC2CCCCC2)[C@H](C)CN([C@H](C)CO)C(=O)c2cc(NC(=O)Cc3ccccc3)ccc2O1	inactive
Cn1c(=O)c2c(ncn2C[C@@H](O)CO)n(C)c1=O	inactive
Cc1ccc(S(=O)(=O)Nc2cccc3c2O[C@H](CN(C)S(=O)(=O)c2c(C)noc2C)[C@@H](C)CN([C@H](C)CO)C3=O)cc1	inactive
C[C@H](CO)N1C[C@H](C)[C@@H](CN(C)S(=O)(=O)c2ccc(Cl)cc2)Oc2ccc(N(C)C)cc2CC1=O	inactive
C[C@@H]1CCCCO[C@H](CN(C)C(=O)C2CCCCC2)[C@@H](C)CN([C@@H](C)CO)C(=O)c2cc(NC(=O)NC3CCCCC3)ccc2O1	inactive
C[C@H](CO)N1C[C@H](C)[C@H](CN(C)C(=O)Cc2ccccc2)OCCCC[C@H](C)Oc2ccc(NS(=O)(=O)c3cccs3)cc2C1=O	inactive
O=C(C[C@H]1C=C[C@H](NC(=O)CN2CCOCC2)[C@@H](CO)O1)NCCc1ccccc1	inactive
C[C@@H]1CCCCO[C@@H](CN(C)C(=O)Nc2ccc(C(F)(F)F)cc2)[C@@H](C)CN([C@H](C)CO)C(=O)c2cc(NS(=O)(=O)c3ccc(F)cc3)ccc2O1	active

Structure (SMILES)	cytotoxicity call
Cc1ccc(S(=O)(=O)N(C)C[C@H]2Oc3ccc(N(C)C)cc3CC(=O)N([C@@H](C)CO)C[C@H]2C)cc1	inactive
CN1C(=O)c2cc(NC(=O)C3CCOCC3)ccc2OC[C@H]2O[C@H](CC(=O)NCc3ccccc3F)CC[C@@H]21	inactive
COc1ccc(NC(=O)Nc2ccc3c(c2)C(=O)N([C@@H](C)CO)C[C@H](C)[C@@H](CN(C)Cc2ccncc2)OCCCC[C@@H](C)O3)cc1	active
C[C@@H]1CN([C@@H](C)CO)C(=O)c2cc(NS(=O)(=O)c3ccc(Cl)cc3)ccc2O[C@@H](C)CCCCO[C@@H]1CN(C)C(=O)Cc1ccccc1	inactive
O=C(CN1CCOCC1)NCC[C@@H]1CC[C@@H](NC(=O)Nc2ccccc2)[C@H](CO)O1	inactive
C[C@H](CO)N1C[C@H](C)[C@H](CN(C)C(=O)Cc2ccccc2)OCCCC[C@H](C)Oc2ccc(NC(=O)Nc3ccc(F)cc3)cc2C1=O	inactive
C[C@@H]1CN([C@@H](C)CO)C(=O)c2cc(NC(=O)Nc3ccccc3)ccc2O[C@@H]1CN(C)Cc1ccc(-c2ccccc2)cc1	active
C[C@@H]1CCCCO[C@@H](CN(C)C(=O)NC2CCCCC2)[C@H](C)CN([C@H](C)CO)C(=O)c2cc(NS(=O)(=O)c3ccc(Cl)cc3)ccc2O1	inactive
C[C@H]1CN([C@@H](C)CO)C(=O)c2cc(NS(=O)(=O)c3ccc(F)cc3)ccc2O[C@@H]1CN(C)C(=O)Nc1ccc(C(F)(F)F)cc1	inactive
C[C@@H]1CN([C@@H](C)CO)C(=O)c2cccc(NC(=O)c3ccc(-c4nccs4)cc3)c2O[C@H]1CN(C)C(=O)Nc1ccc(F)cc1	inactive
O=C(Nc1ccccc1)C1=C[C@H](c2ccc3c(c2)Cc2ccccc2-3)C[C@H](OCc2ccc(CO)cc2)O1	inactive
NC(=S)Nc1ccncc1	inactive
C[C@@H]1CN([C@@H](C)CO)C(=O)c2cccc(NC(=O)Nc3ccc(C(F)(F)F)cc3)c2O[C@@H]1CN(C)S(C)(=O)=O	inactive
Nc1ccn([C@@H]2C[C@@H](O)[C@H](CO)O2)c(=O)n1	inactive
C[C@H](CO)N1C[C@H](C)[C@@H](CN(C)Cc2ccc(Cl)c(Cl)c2)Oc2ccc(NC(=O)Cn3cnnn3)cc2C1=O	inactive
C[C@H](CO)N1C[C@H](C)[C@H](CN(C)C(=O)C2CCOCC2)Oc2cc(-c3ccc(F)cc3)ccc2S1(=O)=O	inactive
CCC(C(C)O)n1ncn(-c2ccc(N3CCN(c4ccc(OCC5COC(Cn6cncn6)(c6ccc(F)cc6F)C5)cc4)CC3)cc2)c1=O (stereo not drawn)	active
C[C@H]1CN([C@@H](C)CO)C(=O)Cc2cc(NC(=O)C3CC3)ccc2O[C@H]1CN(C)S(=O)(=O)c1ccc(Cl)cc1	active
C[C@H](CO)N1C[C@H](C)[C@@H](CN(C)C(=O)Nc2ccc3c(c2)OCO3)OCCCC[C@H](C)Oc2ccc(NC(=O)NC3CCCCC3)cc2C1=O	inactive

Structure (SMILES)	cytotoxicity call
COc1ccc(S(=O)(=O)N(C)C[C@@H]2Oc3ccc(NC(=O)Nc4cccc5c4CCCC5)cc3CC(=O)N([C@@H](C)CO)C[C@@H]2C)cc1Cl	inactive
C[N+](C)(C)CCCC[C@@H]1NC(=O)[C@H]2C[C@@H](C(=O)NCCCCCCN)[C@@H](c3ccc(O)cc3)N2C1=O	inactive
C[C@@H]1CN([C@@H](C)CO)C(=O)c2c(c3ccccc3n2C)-c2ccccc2CO[C@H]1CN(C)C(=O)c1ccc(F)cc1	inactive
C[C@@H]1CCCCO[C@@H](CN(C)C(=O)Nc2cccc3ccccc23)[C@@H](C)CN([C@@H](C)CO)C(=O)c2cc(NC(=O)C3CCCCC3)ccc2O1	inactive
C[C@H]1CCCCO[C@@H](CN(C)Cc2ccncc2)[C@@H](C)CN([C@@H](C)CO)C(=O)c2cc(NC(=O)Nc3cccc4ccccc34)ccc2O1	inactive
Cc1noc(C)c1NC(=O)Nc1ccc2c(c1)C(=O)N([C@@H](C)CO)C[C@@H](C)[C@H](CN(C)S(=O)(=O)c1cccs1)OCCCC[C@H](C)O2	inactive
CN(C)c1nc2c([nH]1)c(=O)[nH]c(=O)n2C	inactive
COCC(=O)Nc1ccc2c(c1)OC[C@@H](C)N(C(=O)Cc1ccccn1)C[C@H](C)[C@@H](OC)CN(C)C2=O	inactive
CO[C@@H]1CN(C)C(=O)c2cc(NC(C)=O)ccc2OC[C@@H](C)N(S(=O)(=O)c2cn(C)cn2)C[C@H]1C	inactive
C[C@H](CO)N1C[C@H](C)[C@@H](CN(C)Cc2ccc(Cl)c(Cl)c2)Oc2ccc(NC(=O)Nc3ccc(F)cc3)cc2CC1=O	active
C[C@@H]1CN([C@H](C)CO)C(=O)CCCn2nncc2CO[C@H]1CN(C)S(=O)(=O)c1ccccc1C#N	inactive
Cc1noc(C)c1S(=O)(=O)Nc1ccc2c(c1)C(=O)N([C@@H](C)CO)C[C@H](C)[C@@H](CN(C)Cc1ccc(C(F)(F)F)cc1)OCCCC[C@@H](C)O2	inactive
CN1CCN(C(=O)[C@H]2[C@H](CO)[C@H]3Cn4c(cccc4=O)[C@@H]2N3S(=O)(=O)c2ccccc2F)CC1	inactive
Cc1ccc(S(=O)(=O)N(C)C[C@@H]2Oc3cc(C#Cc4ccncc4)ccc3S(=O)(=O)N([C@@H](C)CO)C[C@@H]2C)cc1	active
N#CCN(CC#N)C(=O)c1ccco1	inactive
C#CCN(C)CCCOc1ccc(Cl)cc1Cl.Cl	inactive
C[C@@H]1CN([C@@H](C)CO)C(=O)c2cc(NS(=O)(=O)c3cccs3)ccc2O[C@H]1CN(C)S(C)(=O)=O	inactive
C[C@H](CO)N1C[C@H](C)[C@H](CN(C)S(=O)(=O)c2ccc(F)cc2)OCCCC[C@H](C)Oc2ccc(NS(=O)(=O)c3ccc(Cl)cc3)cc2C1=O	inactive
C[C@@H]1CN([C@H](C)CO)C(=O)Cc2cc(NC(=O)Nc3ccc(F)cc3)ccc2O[C@@H]1CN(C)Cc1ccc(C(=O)Nc2ccccc2N)cc1	active
